Experimental data published in PubChem BioAssay.
The source made the active and inactive calls.

What was measured:
[1] = tested on: PRMT1 (protein arginine N-methyltransferase 1); test: small molecules binding arginine methyltransferase PRMT1 – biochemical, small-molecule microarray, 635 nm fluorescence, primary screen (AID 1088); details: higher = more signal;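 further: binding of Prmt1 protein to compounds spotted on small-molecule microarray slides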
[2] = growth effects on S. cerevisiae YJM789 – YJM789 clinical isolate, OD600, 24 h, basal, primary screen (AID 1089); details: higher = more signal, called active from +8 up or from −8 down;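 further: growth of clinical yeast isolate S. cerevisiae YJM 789 seeded 1000 cells per well; test concentration not given here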
[3] = S. pombe growth modifiers, basal conditions – strain 972, OD600, 24 h, no modulator, primary screen (AID 1090);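 further: basal condition with compound alone and no growth modifier present; test concentration not given here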; details: S. pombe 972 growth, higher = more signal, called active from +8 up or from −8 down
[4] = budding yeast growth modifiers under rapamycin – strain BY4716, OD600, 96 h, primary screen (AID 1091); further: test concentration not given here; details: S. cerevisiae BY4716 + rapamycin, higher = more signal, called active from +8 up or from −8 down
[5] = biological target: Torsin-1A-interacting protein 2 (Homo sapiens) (UniProt Q8NFQ8); test: small molecules binding lysate-expressed LULL1 – cell lysate, human LULL1 lysate, 635/667 nm fluorescence, primary screen (AID 1092); details: small-molecule microarray, hLULL1 lysate binding, 635 nm fluorescence; higher = more signal;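 further: probe is lysate of COS7 cells overexpressing human LULL1; score merges per-feature 667 nm fluorescence with signal-to-noise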
[6] = optical density change of DRC41 E. coli – strain DRC41, OD650, 24 h, E. coli filamentation project, primary screen (AID 1093);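 further: MC1000 strain lacking acrAB efflux and sulA so SOS filamentation is blocked; test concentration not given here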; details: E. coli DRC41 growth, higher = more signal, called active from +8 up or from −8 down
[7] = probe aLefty2 binding to arrayed compounds – biochemical, biotinylated probe, 635/667 nm fluorescence, primary screen (AID 1094); details: small-molecule microarray, higher = more signal;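 further: score merges spot fluorescence near 667 nm with spot signal-to-noise ratio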
[8] = tested on: Noggin (protein binding on small-molecule microarray); test: small molecules binding Noggin protein – biochemical, 635/667 nm fluorescence, primary screen (AID 1095); details: 635 nm fluorescence, higher = more signal;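 further: score merges 667 nm feature fluorescence with signal to noise over triplicate slides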
[9] = biological target: Neurogenic locus notch homolog protein 3 (Homo sapiens) (UniProt Q9UM47); test: small molecules binding NOTCH3 protein – biochemical, 635/667 nm fluorescence, primary screen (AID 1096); details: small-molecule microarray, 635 nm fluorescence, higher = more signal
[10] = probe aEGFR binding to arrayed compounds – biochemical, biotinylated probe, 635/667 nm fluorescence, primary screen (AID 1097); details: small-molecule microarray, higher = more signal;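 further: probe is a biotinylated anti-EGFR antibody binding compounds printed on slides; score combines fluorescence near 667 nm and signal to noise of each spot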
[11] = tested on: Plasmodium falciparum Sir2 (PF13_0152, Sir2A); test: Plasmodium falciparum Sir2A binding compounds – biochemical, small-molecule microarray, 635 nm fluorescence, primary screen (AID 1098); details: fluorescence 635 nm, higher = more signal;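 further: score merges spot fluorescence intensity with its signal-to-noise ratio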
[12] = probe aDKK1 binding to arrayed compounds – biochemical, biotinylated probe, 635/667 nm fluorescence, primary screen (AID 1099); details: small-molecule microarray, higher = more signal;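 further: score merges 667nm spot fluorescence with signal to noise across triplicate slides; reference of the scale not given here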
[13] = probe aCHRDL2 binding to arrayed compounds – biochemical, biotinylated probe, 635/667 nm fluorescence, primary screen (AID 1100); details: small-molecule microarray, higher = more signal
[14] = change in splice reporter luminescence, either direction, cell-based, HEK293, spliceosome inhibition project, primary screen (AID 1101); details: HEK293 splicing luciferase reporter, 24 h, higher = more signal, called active from +8 up or from −8 down;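 further: HEK293 cells carrying a splicing-competent luciferase reporter gene; test concentration not given here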
[15] = biological target: Fibroblast growth factor 10 (Homo sapiens) (UniProt O15520); test: compounds binding fibroblast growth factor 10 – biochemical, small-molecule microarray, 635 nm fluorescence, primary screen (AID 1102); details: FGF10 binding, fluorescence 635 nm, higher = more signal
[16] = tested on: glycogen synthase kinase-3 (GSK3A per assay name; protocol says GSK3B); test: compounds binding glycogen synthase kinase-3 – biochemical, small-molecule microarray, 635 nm fluorescence, GSK3A, primary screen (AID 1103); details: fluorescence 635 nm, higher = more signal; further: the record names both GSK3A and GSK3B
[17] = biological target: Epidermal growth factor receptor (Homo sapiens) (UniProt P00533); test: compounds binding epidermal growth factor receptor – biochemical, small-molecule microarray, 635 nm fluorescence, primary screen (AID 1104); details: EGFR binding, higher = more signal;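 further: score merges 667 nm emission intensity with spot signal to noise over triplicate slides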
[18] = biological target: Follistatin-related protein 3 (Homo sapiens) (UniProt O95633); test: compounds binding follistatin-related protein 3 – biochemical, small-molecule microarray, 635 nm fluorescence, primary screen (AID 1105); details: FSTL3 binding, higher = more signal;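 further: score merges emission near 667 nm and signal to noise per printed spot across three slides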
[19] = biological target: Dickkopf-related protein 1 (Homo sapiens) (UniProt O94907); test: small molecules binding DKK1 protein – biochemical, small-molecule microarray, 635 nm fluorescence scan, primary screen (AID 1106); details: higher = more signal;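 further: score merges emission near 667 nm with signal to noise over three replicate slides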
[20] = tested on: Inhibin beta A chain (activin A); test: small molecules binding activin A – biochemical, small-molecule microarray, 635 nm fluorescence scan, primary screen (AID 1107); details: INHBA, higher = more signal;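 further: mouse activin A protein probed at 4.33 µg/mL on printed slides; score merges bound-protein fluorescence near 667 nm with spot signal-to-noise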

Sequence of Epidermal growth factor receptor (Homo sapiens) (P00533 whole entry, looked up): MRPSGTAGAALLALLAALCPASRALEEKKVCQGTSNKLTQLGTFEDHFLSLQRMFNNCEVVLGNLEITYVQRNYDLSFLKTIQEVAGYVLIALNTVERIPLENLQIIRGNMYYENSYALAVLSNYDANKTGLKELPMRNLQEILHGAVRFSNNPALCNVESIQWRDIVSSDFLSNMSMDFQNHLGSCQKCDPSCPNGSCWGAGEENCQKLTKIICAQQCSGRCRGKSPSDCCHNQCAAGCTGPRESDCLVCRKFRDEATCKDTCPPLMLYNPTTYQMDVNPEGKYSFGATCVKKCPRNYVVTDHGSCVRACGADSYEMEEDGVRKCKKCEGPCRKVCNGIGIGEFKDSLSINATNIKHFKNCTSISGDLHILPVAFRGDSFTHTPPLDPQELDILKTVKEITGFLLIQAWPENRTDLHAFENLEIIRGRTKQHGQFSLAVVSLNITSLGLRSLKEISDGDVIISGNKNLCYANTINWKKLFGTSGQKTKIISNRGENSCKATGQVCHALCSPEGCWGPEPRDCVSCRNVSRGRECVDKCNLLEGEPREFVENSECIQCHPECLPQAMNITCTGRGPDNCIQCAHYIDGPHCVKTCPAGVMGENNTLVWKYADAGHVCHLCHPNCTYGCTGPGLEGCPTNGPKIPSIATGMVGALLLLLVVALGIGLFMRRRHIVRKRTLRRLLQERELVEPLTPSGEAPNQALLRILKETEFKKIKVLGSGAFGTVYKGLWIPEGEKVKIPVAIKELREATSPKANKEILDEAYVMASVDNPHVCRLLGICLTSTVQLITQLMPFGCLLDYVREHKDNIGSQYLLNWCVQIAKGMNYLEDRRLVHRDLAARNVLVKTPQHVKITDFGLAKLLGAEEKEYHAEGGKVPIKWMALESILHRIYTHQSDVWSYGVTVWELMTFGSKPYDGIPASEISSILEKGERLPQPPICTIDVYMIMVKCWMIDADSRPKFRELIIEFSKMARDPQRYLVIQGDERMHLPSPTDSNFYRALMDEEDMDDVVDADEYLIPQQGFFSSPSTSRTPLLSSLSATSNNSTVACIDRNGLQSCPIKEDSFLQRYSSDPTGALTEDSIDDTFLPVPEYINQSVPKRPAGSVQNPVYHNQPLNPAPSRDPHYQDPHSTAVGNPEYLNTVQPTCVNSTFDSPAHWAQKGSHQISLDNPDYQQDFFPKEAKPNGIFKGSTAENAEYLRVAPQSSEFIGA
Sequence of Neurogenic locus notch homolog protein 3 (Homo sapiens) (Q9UM47 whole entry, looked up): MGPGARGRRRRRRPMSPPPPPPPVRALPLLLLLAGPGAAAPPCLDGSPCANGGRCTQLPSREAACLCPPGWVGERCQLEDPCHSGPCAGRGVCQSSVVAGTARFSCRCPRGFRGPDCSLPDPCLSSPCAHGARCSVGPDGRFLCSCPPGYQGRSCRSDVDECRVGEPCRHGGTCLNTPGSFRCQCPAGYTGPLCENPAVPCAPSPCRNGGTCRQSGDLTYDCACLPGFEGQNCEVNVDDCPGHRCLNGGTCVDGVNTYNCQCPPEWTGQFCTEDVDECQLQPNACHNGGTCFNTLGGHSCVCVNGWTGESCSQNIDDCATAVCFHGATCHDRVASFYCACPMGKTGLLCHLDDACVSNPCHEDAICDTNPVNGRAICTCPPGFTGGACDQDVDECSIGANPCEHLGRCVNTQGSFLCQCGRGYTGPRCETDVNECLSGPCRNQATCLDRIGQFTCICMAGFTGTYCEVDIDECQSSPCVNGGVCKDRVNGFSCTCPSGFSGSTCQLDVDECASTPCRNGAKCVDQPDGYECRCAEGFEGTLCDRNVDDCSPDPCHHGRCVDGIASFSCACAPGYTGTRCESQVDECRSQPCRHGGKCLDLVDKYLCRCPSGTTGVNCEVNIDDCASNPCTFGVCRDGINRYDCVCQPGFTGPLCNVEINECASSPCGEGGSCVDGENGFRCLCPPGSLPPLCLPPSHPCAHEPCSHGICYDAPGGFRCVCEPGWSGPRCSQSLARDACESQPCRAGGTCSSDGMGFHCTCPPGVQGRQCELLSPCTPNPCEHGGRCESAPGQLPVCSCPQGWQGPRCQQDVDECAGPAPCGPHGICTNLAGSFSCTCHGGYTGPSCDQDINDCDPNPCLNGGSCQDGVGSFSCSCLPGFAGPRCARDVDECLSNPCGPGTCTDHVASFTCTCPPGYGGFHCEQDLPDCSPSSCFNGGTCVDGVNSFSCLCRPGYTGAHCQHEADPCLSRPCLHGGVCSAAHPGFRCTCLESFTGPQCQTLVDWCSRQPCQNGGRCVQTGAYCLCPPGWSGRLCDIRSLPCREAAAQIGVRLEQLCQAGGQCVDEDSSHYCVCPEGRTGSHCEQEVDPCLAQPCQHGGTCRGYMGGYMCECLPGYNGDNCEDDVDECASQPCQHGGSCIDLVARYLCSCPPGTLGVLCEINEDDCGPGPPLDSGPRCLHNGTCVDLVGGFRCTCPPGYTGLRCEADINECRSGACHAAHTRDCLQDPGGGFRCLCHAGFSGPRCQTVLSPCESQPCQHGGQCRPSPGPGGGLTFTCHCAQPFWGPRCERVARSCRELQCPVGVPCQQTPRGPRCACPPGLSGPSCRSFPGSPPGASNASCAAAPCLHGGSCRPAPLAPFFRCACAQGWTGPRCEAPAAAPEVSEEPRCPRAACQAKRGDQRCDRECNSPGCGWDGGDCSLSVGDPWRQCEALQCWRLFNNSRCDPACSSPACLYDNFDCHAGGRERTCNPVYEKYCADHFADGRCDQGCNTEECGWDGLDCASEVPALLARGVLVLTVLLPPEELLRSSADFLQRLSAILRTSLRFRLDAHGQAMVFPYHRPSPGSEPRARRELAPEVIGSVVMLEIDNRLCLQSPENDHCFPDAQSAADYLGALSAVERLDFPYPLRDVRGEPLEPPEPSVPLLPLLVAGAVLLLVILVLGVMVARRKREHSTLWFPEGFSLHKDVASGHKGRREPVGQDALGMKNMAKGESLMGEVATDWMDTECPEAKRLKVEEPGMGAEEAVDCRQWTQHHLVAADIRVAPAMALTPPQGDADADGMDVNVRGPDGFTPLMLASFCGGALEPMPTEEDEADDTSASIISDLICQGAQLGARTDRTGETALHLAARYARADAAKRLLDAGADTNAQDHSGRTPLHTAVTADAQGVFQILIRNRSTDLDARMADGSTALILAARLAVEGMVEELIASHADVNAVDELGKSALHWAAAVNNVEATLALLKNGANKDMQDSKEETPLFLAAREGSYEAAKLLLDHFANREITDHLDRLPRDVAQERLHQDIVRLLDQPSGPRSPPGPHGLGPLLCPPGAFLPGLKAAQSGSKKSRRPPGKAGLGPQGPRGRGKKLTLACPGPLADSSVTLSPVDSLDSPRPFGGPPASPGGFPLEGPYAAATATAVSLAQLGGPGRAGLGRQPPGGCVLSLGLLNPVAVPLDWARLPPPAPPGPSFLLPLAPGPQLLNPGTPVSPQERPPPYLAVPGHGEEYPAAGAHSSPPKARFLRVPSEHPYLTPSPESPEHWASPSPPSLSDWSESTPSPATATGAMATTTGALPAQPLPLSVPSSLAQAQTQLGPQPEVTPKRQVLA
Sequence of Dickkopf-related protein 1 (Homo sapiens) (O94907 whole entry, looked up): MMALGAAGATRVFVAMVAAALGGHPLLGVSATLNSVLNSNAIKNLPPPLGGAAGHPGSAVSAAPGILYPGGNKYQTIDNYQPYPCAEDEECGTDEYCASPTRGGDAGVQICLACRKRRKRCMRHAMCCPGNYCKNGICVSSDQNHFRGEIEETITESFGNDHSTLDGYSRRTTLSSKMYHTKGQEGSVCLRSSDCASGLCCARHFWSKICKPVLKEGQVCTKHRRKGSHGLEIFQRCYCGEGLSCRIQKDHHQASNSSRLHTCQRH
Sequence of Fibroblast growth factor 10 (Homo sapiens) (O15520 whole entry, looked up): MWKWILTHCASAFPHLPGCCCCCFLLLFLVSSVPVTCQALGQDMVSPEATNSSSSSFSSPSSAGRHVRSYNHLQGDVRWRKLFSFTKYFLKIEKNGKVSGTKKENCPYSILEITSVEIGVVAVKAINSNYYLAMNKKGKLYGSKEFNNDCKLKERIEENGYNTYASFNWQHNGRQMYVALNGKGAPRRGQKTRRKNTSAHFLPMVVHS
Sequence of Torsin-1A-interacting protein 2 (Homo sapiens) (Q8NFQ8 whole entry, looked up): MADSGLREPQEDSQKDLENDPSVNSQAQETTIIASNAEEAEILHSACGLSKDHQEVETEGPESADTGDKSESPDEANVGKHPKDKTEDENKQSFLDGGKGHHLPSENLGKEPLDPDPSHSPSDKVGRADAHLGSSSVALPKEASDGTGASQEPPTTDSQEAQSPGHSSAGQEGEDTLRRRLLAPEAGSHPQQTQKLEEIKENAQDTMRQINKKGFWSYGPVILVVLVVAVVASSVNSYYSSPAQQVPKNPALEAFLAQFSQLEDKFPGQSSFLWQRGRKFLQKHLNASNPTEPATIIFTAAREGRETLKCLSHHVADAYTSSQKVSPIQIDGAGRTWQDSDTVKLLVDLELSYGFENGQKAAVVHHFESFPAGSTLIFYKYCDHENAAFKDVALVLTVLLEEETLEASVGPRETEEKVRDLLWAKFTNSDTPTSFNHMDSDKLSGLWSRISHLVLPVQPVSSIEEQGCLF
Sequence of Follistatin-related protein 3 (Homo sapiens) (O95633 whole entry, looked up): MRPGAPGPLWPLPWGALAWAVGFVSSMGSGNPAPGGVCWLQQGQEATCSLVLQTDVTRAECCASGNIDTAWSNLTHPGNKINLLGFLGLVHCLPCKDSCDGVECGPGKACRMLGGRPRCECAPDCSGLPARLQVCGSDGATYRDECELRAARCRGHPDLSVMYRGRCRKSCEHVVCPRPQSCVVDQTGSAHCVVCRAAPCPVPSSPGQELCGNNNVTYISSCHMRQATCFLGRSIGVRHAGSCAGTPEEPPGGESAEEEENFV

Row | SMILES | composite z-score [1] | z-score [2] | z-score [3] | z-score [4] | composite z-score [5] | z-score [6] | composite z-score [7] | composite z-score [8] | composite z-score [9] | composite z-score [10] | composite z-score [11] | composite z-score [12] | composite z-score [13] | z-score [14] | composite z-score [15] | composite z-score [16] | composite z-score [17] | composite z-score [18] | composite z-score [19] | composite z-score [20]
1 | COc1ccc(CC[C@H](O)c2cccc(OCC(=O)OC(C)(C)C)c2)cc1 | 1.55 | -2.98 (inactive) | -3.06 (inactive) | 28.1 (active) | 2.12 | 0.362 (inactive) | 0.165 | 0.956 | 1.09 | 0.0656 | 1.16 | 0.15 | -0.0667 | 1.3 (inactive) | 0.883 | 1.06 | 0.344 | 1.09 | 0.688 | -0.0035
2 | CCOC(=O)C[C@H]1[C@H](OC(=O)c2ccc(-c3ccccc3)cc2)[C@@H](NC(=O)CC(C)C)c2cc(OCCCO)ccc2N1C(=O)Cc1ccc(OC)cc1 | 0.403 | -1.15 (inactive) | -0.218 (inactive) | 0.143 (inactive) | 0.734 | -1.1 (inactive) | 0.19 | -0.316 | -0.117 | -0.0084 | -0.146 | 0.448 | 0.624 | -0.463 (inactive) | 0.22 | 0.0434 | -0.263 | -0.195 | -0.204 | -0.353
3 | COc1ccc(C#Cc2ccc3c(c2)[C@]2(C(=O)N3)[C@H](c3ccc(OCCO)cc3)N3[C@H](c4ccccc4)[C@H](c4ccccc4)OC(=O)[C@H]3[C@@H]2C(=O)O)cc1 | 1.54 | 2.83 (inactive) | 0.685 (inactive) | 1.4 (inactive) | 3.21 | 2.57 (inactive) | -0.232 | 1.29 | 1.04 | 0.0649 | 0.955 | 0.606 | 0.176 | -1.35 (inactive) | 1.42 | 1.22 | 0.398 | 1.44 | 0.183 | 0.751
4 | COCCOC(=O)N1C(=O)[C@@]2(c3cc(C#CCCO)ccc31)[C@H](c1ccc(O)cc1)N1[C@H](c3ccccc3)[C@H](c3ccccc3)OC(=O)[C@H]1[C@@H]2C(=O)N1CCc2cc(OC)c(OC)cc2C1 | 1.52 | 0.47 (inactive) | 0.511 (inactive) | 1.23 (inactive) | 2.45 | -0.617 (inactive) | -0.0616 | 1.55 | 1.06 | 0.122 | 1.16 | 0.058 | 0.342 | 0.305 (inactive) | 1.39 | 1.31 | 0.878 | 1.44 | 0.993 | 1.01
5 | COc1ccc([Si](C)(C)[C@H]2[C@H](CCO)O[C@@]3(C(=O)N(Cc4ccc(N5CCOC5=O)cc4)c4ccccc43)[C@@H]2C)cc1 | 1.06 | 3.62 (inactive) | 0.623 (inactive) | 35.9 (active) | 1.27 | 0.816 (inactive) | -0.139 | 0.0178 | 0.287 | -0.315 | 0.901 | -0.0663 | 0.171 | -1.15 (inactive) | -0.0921 | -0.155 | -0.197 | -0.0181 | -0.524 | 0.416
6 | CC(C)CNC(=O)[C@@H]1c2ccccc2C(=O)N(C2Cc3ccccc3C2)[C@H]1c1ccc(CO)cc1 | 0.962 | -0.226 (inactive) | -0.59 (inactive) | -0.434 (inactive) | 2.59 | 2.01 (inactive) | 0.159 | -0.646 | -0.145 | -0.311 | 1.41 | -0.0818 | 0.435 | -0.179 (inactive) | -0.127 | -0.0545 | -0.267 | -0.192 | -0.777 | 0.245
7 | CCOC(=O)C[C@H]1[C@H](OC(=O)c2cc3ccccc3oc2=O)[C@@H](NC(=O)C2CCCCC2)c2cc(OCCCO)ccc2N1C(=O)Cc1ccc(OC)cc1 | 0.466 | 0.248 (inactive) | 0.222 (inactive) | -0.295 (inactive) | 0.727 | -0.723 (inactive) | 0.0424 | 0.909 | 0.894 | -0.0623 | 0.199 | 0.0483 | 0.0801 | 0.0427 (inactive) | 1 | 0.469 | 0.193 | 0.397 | 0.447 | 0.6
8 | COc1cccc(C[C@H]2C[C@@H](CO[Si](C(C)C)(C(C)C)C(C)C)N3C(=O)[C@@]4(C(C)=O)O[C@@]23[C@@H]2C(=O)N(C)C(=O)[C@@H]24)c1 | 1.56 | 0.368 (inactive) | 0.827 (inactive) | 1.6 (inactive) | 0.189 | -0.929 (inactive) | -0.105 | 0.456 | 1.16 | 0.127 | 0.95 | -0.0648 | -0.197 | -0.989 (inactive) | 1.22 | 0.5 | 0.494 | 1.17 | 1.62 | -0.0336
9 | O=C1O[C@H](c2ccccc2)[C@H](c2ccccc2)N2[C@H]1[C@@H](C(=O)N1CCN(c3ncccn3)CC1)[C@]1(C(=O)Nc3ccccc31)[C@H]2c1ccc(O)cc1 | 1.51 | 1.92 (inactive) | 0.116 (inactive) | 3.6 (inactive) | 3.06 | 0.913 (inactive) | 0.032 | 0.0775 | 0.305 | -0.0936 | 0.612 | 0.571 | 0.544 | -0.117 (inactive) | 0.506 | 0.799 | -0.149 | -0.0987 | 0.165 | 0.0112
10 | C=C(/C(=C/C[C@@H](OC(C)=O)c1ccccc1OCCO)c1cc(C(=O)OC)ccc1OC)C(C)C | 0.551 | 0.343 (inactive) | -0.377 (inactive) | -0.729 (inactive) | 0.231 | 0.505 (inactive) | -0.119 | 0.235 | -0.163 | 0.198 | 1.08 | -0.114 | -0.242 | 0.314 (inactive) | 0.419 | 0.115 | -0.209 | -0.0844 | 0.0006 | 0.772
